Experimental data published in PubChem BioAssay AID1159580 (chemical genetic matrix, 2015).
Among all 5,500 compounds or so, about 2,000 (36%) were called active. Not shown: some 18% with an inconclusive outcome. No stated cut-off is given here; in the data, active means normalized growth mostly below about 0.91 (no sharp cut-off); inconclusive means no clear call, values can overlap the other calls; inactive means mostly above about 0.92. Some of the results follow.

Assay: chemical genetic growth profiling, strain panel (AID 1159580);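 further: tested at 20 µM; growth read once vehicle control cultures reached saturation at 30 °C; 1 = growth at the plate median or of vehicle wells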
Details: growth OD
[1] = S. cerevisiae deletion strains, locus YDL101C, strain DUN1, stronger effect = lower value
[2] = S. cerevisiae deletion strains, locus YHR030C, strain SLT2, stronger effect = lower value
[3] = S. cerevisiae deletion strains, locus YHR079C, strain IRE1, stronger effect = lower value
[4] = S. cerevisiae deletion strains, locus YJL095W, strain BCK1, stronger effect = lower value
[5] = S. cerevisiae deletion strains, locus YJR066W, strain TOR1, stronger effect = lower value
[6] = S. cerevisiae deletion strains, locus YLR113W, strain HOG1, stronger effect = lower value
[7] = S. cerevisiae deletion strains, locus YNL183C, strain NPR1, stronger effect = lower value
[8] = S. cerevisiae deletion strains, locus YOR231W, strain MKK1, stronger effect = lower value
[9] = S. cerevisiae deletion strains, locus YPL256C, strain CLN2, stronger effect = lower value

Measured: normalized growth

CCOC(=O)CCc1cc(N=Cc2cc(Br)ccc2O)c(O)c(N=Cc2cc(Br)ccc2O)c1
inactive: S. cerevisiae deletion strains, locus YAR019C, strain CDC15, stronger effect = lower value 0.963 | S. cerevisiae deletion strains, locus YBL105C, strain PKC1, stronger effect = lower value 0.959 | S. cerevisiae deletion strains, locus YBR135W, strain CKS1, stronger effect = lower value 0.968 | S. cerevisiae deletion strains, locus YBR136W, strain MEC1, stronger effect = lower value 0.966 | S. cerevisiae deletion strains, locus YBR160W, strain CDC28, stronger effect = lower value 0.959 | S. cerevisiae deletion strains, locus YDL017W, strain CDC7, stronger effect = lower value 0.962 | S. cerevisiae deletion strains, locus YDL028C, strain MPS1, stronger effect = lower value 0.968 | [1] 0.967 | S. cerevisiae deletion strains, locus YDL108W, strain KIN28, stronger effect = lower value 0.959 | S. cerevisiae deletion strains, locus YDL132W, strain cdc53, stronger effect = lower value 0.961 | S. cerevisiae deletion strains, locus YDL214C, strain PRR2, stronger effect = lower value 0.834 | S. cerevisiae deletion strains, locus YDR052C, strain DBF4, stronger effect = lower value 0.953 | S. cerevisiae deletion strains, locus YDR054C, strain cdc34, stronger effect = lower value 0.951 | S. cerevisiae deletion strains, locus YDR226W, strain ADK1, stronger effect = lower value 0.979 | S. cerevisiae deletion strains, locus YDR477W, strain SNF1, stronger effect = lower value 0.805 | S. cerevisiae deletion strains, locus YER123W, strain YCK3, stronger effect = lower value 0.66 | S. cerevisiae deletion strains, locus YER133W, strain GLC7, stronger effect = lower value 0.788 | S. cerevisiae deletion strains, locus YFL009W, strain cdc4, stronger effect = lower value 0.962 | S. cerevisiae deletion strains, locus YFL029C, strain CAK1, stronger effect = lower value 0.955 | S. cerevisiae deletion strains, locus YFR003C, strain YPI1, stronger effect = lower value 0.961 | S. cerevisiae deletion strains, locus YFR019W, strain FAB1, stronger effect = lower value 0.877 | S. cerevisiae deletion strains, locus YFR028C, strain CDC14, stronger effect = lower value 0.974 | S. cerevisiae deletion strains, locus YGR040W, strain KSS1, stronger effect = lower value 0.824 | S. cerevisiae deletion strains, locus YGR052W, strain FMP48, stronger effect = lower value 0.768 | [3] 0.622 | S. cerevisiae deletion strains, locus YHR082C, strain KSP1, stronger effect = lower value 0.843 | S. cerevisiae deletion strains, locus YHR205W, strain SCH9, stronger effect = lower value 0.87 | S. cerevisiae deletion strains, locus YIL147C, strain SLN1, stronger effect = lower value 0.962 | [4] 0.643 | S. cerevisiae deletion strains, locus YJL128C, strain PBS2, stronger effect = lower value 0.942 | S. cerevisiae deletion strains, locus YJL157C, strain FAR1, stronger effect = lower value 0.773 | S. cerevisiae deletion strains, locus YJR016C, strain ILV3, stronger effect = lower value 0.968 | S. cerevisiae deletion strains, locus YJR066W, strain TOR1 (second series), stronger effect = lower value 0.764 | [5] 0.727 | S. cerevisiae deletion strains, locus YKL048C, strain ELM1, stronger effect = lower value 0.873 | S. cerevisiae deletion strains, locus YKL067W, strain YNK1, stronger effect = lower value 0.823 | S. cerevisiae deletion strains, locus YKL101W, strain HSL1, stronger effect = lower value 0.833 | S. cerevisiae deletion strains, locus YKL193C, strain SDS22, stronger effect = lower value 0.965 | S. cerevisiae deletion strains, locus YKL203C, strain TOR2, stronger effect = lower value 0.786 | S. cerevisiae deletion strains, locus YLR133W, strain CKI1, stronger effect = lower value 0.804 | S. cerevisiae deletion strains, locus YLR403W, strain SFP1, stronger effect = lower value 0.75 | S. cerevisiae deletion strains, locus YML070W, strain DAK1, stronger effect = lower value 0.727 | S. cerevisiae deletion strains, locus YMR001C, strain CDC5, stronger effect = lower value 0.961 | S. cerevisiae deletion strains, locus YMR205C, strain PFK2 (second series), stronger effect = lower value 0.841 | S. cerevisiae deletion strains, locus YMR277W, strain FCP1, stronger effect = lower value 0.971 | S. cerevisiae deletion strains, locus YNL006W, strain LST8, stronger effect = lower value 0.976 | S. cerevisiae deletion strains, locus YNL020C, strain ARK1, stronger effect = lower value 0.79 | S. cerevisiae deletion strains, locus YNL161W, strain CBK1, stronger effect = lower value 0.959 | [7] 0.754 | S. cerevisiae deletion strains, locus YNL207W, strain RIO2, stronger effect = lower value 0.957 | S. cerevisiae deletion strains, locus YNL222W, strain SSU72, stronger effect = lower value 0.975 | S. cerevisiae deletion strains, locus YNL307C, strain MCK1 (second series), stronger effect = lower value 0.76 | S. cerevisiae deletion strains, locus YOL078W, strain AVO1, stronger effect = lower value 0.965 | S. cerevisiae deletion strains, locus YOL136C, strain PFK27, stronger effect = lower value 0.679 | S. cerevisiae deletion strains, locus YOR061W, strain CKA2, stronger effect = lower value 0.809 | S. cerevisiae deletion strains, locus YOR119C, strain RIO1, stronger effect = lower value 0.84 | [8] 0.657 | S. cerevisiae deletion strains, locus YOR329C, strain SCD5, stronger effect = lower value 0.961 | S. cerevisiae deletion strains, locus YPL031C, strain PHO85, stronger effect = lower value 0.8 | S. cerevisiae deletion strains, locus YPL153C, strain RAD53, stronger effect = lower value 0.784 | S. cerevisiae deletion strains, locus YPL204W, strain HRR25, stronger effect = lower value 0.754 | S. cerevisiae deletion strains, locus YPL209C, strain IPL1, stronger effect = lower value 0.964 | S. cerevisiae deletion strains, locus YPR025C, strain CCL1, stronger effect = lower value 0.954 | S. cerevisiae deletion strains, locus YPR106W, strain ISR1, stronger effect = lower value 0.98 | S. cerevisiae deletion strains, locus YPR111W, strain DBF20, stronger effect = lower value 0.958 | S. cerevisiae deletion strains, strain NNK1, stronger effect = lower value 0.964 | S. cerevisiae deletion strains, strain TSCII, stronger effect = lower value 0.96
active: S. cerevisiae deletion strains, locus YGR092W, strain DBF2, stronger effect = lower value 0.371 | [2] 0.562 | [6] 0.65 | [9] 0.579

CCOC(=O)CCc1cc(N=Cc2cc(Cl)cc(Cl)c2O)c(O)c(N=Cc2cc(Cl)cc(Cl)c2O)c1
active: S. cerevisiae deletion strains, locus YAL013W, strain DEP1, stronger effect = lower value 0.257 | S. cerevisiae deletion strains, locus YBR229C, strain ROT2, stronger effect = lower value 0.225 | [1] 0.48 | S. cerevisiae deletion strains, locus YDR150W, strain NUM1, stronger effect = lower value 0.328 | S. cerevisiae deletion strains, locus YEL061C, strain CIN8, stronger effect = lower value 0.254 | S. cerevisiae deletion strains, locus YGR078C, strain PAC10, stronger effect = lower value 0.14 | [2] 0.126 | S. cerevisiae deletion strains, locus YHR087W, strain rtc3, stronger effect = lower value 0.0846 | S. cerevisiae deletion strains, locus YJL187C, strain SWE1, stronger effect = lower value 0.204 | S. cerevisiae deletion strains, locus YJR043C, strain POL32, stronger effect = lower value 0.403 | S. cerevisiae deletion strains, locus YJR075W, strain HOC1, stronger effect = lower value 0.245 | S. cerevisiae deletion strains, locus YKL190W, strain CNB1, stronger effect = lower value 0.537 | S. cerevisiae deletion strains, locus YLR039C, strain RIC1, stronger effect = lower value 0.164 | S. cerevisiae deletion strains, locus YLR058C, strain SHM2 (second series), stronger effect = lower value 0.598 | S. cerevisiae deletion strains, locus YLR085C, strain ARP6, stronger effect = lower value 0.14 | S. cerevisiae deletion strains, locus YLR262C, strain YPT6, stronger effect = lower value 0.156 | S. cerevisiae deletion strains, locus YML094W, strain GIM5, stronger effect = lower value 0.243 | S. cerevisiae deletion strains, locus YMR219W, strain ESC1, stronger effect = lower value 0.278 | S. cerevisiae deletion strains, locus YMR263W, strain SAP30, stronger effect = lower value 0.354 | S. cerevisiae deletion strains, locus YNL153C, strain GIM3, stronger effect = lower value 0.454 | S. cerevisiae deletion strains, locus YNL298W, strain CLA4 (second series), stronger effect = lower value 0.411 | S. cerevisiae deletion strains, locus YNL322C, strain KRE1, stronger effect = lower value 0.935 | S. cerevisiae deletion strains, locus YNR030W, strain Alg12, stronger effect = lower value 0.63 | S. cerevisiae deletion strains, locus YPL055C, strain LGE1, stronger effect = lower value 0.212 | S. cerevisiae deletion strains, locus YPL241C, strain CIN2, stronger effect = lower value 0.476 | S. cerevisiae deletion strains, locus YPR135W, strain CTF4, stronger effect = lower value 0.558 | S. cerevisiae strains, strain wild type, stronger effect = lower value 0.555

C#CCN(C)C(C)Cc1ccccc1 (stereo unspecified)
inactive: [2] 1.01 | [3] 1.03 | [4] 1.02 | [5] 0.95 | [6] 0.994 | [7] 0.959 | [8] 1.02 | [9] 0.989
